What was measured:
Assay in all cases: log2 ratio of Biotin-Ahx-Ub-VS probe labelling (fragment/DMSO); higher = less target engagement (more negative = stronger competition), active = hit call of the paper (q ≤ 0.05, log2 ratio ≤ -1)
Conditions in all cases: compound concentration: 200 uM; treatment time: 3 h
[1] = biological target: T1, USP19 (UniProt O94966)
T1 sequence (whole entry): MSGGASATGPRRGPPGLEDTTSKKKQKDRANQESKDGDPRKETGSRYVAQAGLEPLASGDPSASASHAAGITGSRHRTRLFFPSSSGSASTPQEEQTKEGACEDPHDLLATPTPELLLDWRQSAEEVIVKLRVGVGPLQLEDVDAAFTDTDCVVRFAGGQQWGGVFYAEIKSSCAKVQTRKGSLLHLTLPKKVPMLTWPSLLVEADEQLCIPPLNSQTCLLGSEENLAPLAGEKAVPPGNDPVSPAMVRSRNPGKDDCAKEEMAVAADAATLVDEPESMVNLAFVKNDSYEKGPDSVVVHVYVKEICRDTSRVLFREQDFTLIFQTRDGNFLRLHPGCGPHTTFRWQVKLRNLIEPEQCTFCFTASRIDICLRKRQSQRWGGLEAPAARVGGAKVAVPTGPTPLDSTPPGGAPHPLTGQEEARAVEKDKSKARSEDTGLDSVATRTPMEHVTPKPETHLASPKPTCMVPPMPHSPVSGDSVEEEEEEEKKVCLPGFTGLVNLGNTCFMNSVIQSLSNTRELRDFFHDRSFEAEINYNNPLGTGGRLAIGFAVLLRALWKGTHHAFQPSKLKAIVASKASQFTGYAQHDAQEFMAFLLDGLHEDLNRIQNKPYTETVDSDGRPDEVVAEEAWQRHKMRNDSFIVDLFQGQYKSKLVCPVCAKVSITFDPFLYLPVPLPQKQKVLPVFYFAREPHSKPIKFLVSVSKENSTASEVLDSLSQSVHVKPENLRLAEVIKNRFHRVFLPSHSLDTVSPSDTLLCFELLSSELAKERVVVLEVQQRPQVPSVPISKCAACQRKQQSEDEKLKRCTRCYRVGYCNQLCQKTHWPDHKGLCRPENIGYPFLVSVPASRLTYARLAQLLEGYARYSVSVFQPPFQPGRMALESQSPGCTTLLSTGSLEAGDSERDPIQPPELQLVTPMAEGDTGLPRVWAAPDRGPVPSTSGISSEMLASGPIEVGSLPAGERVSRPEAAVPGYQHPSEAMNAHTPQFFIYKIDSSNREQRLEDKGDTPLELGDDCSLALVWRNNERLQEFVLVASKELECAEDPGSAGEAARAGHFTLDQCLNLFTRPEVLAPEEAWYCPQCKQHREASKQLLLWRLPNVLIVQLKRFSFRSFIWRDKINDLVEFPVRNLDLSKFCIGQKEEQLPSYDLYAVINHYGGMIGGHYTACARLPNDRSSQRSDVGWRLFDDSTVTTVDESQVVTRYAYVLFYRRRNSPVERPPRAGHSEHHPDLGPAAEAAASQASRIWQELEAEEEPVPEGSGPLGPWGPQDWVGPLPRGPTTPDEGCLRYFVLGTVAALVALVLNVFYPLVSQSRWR
Outline: (§1)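 Labelled DUBs from HEK293T lysate were NeutrAvidin-enriched, digested with LysC and trypsin, and run by diaPASEF LC-MS/MS. Before that, each 495 µg sample in Tris/CHAPS/IGEPAL buffer with protease inhibitors was treated in triplicate with fragment at 200 µM or vehicle for 3 h, then with Biotin-Ahx-Ub-VS at 0.5 µM final for 1 h. Values are average log2 ratios of fragment over vehicle by unpaired t-test, based on global-median-normalised Spectronaut label-free quantities from proteins with ≥2 unique peptides.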

[2] = biological target: T2, USP22 (UniProt Q9UPT9)
T2 sequence (whole entry): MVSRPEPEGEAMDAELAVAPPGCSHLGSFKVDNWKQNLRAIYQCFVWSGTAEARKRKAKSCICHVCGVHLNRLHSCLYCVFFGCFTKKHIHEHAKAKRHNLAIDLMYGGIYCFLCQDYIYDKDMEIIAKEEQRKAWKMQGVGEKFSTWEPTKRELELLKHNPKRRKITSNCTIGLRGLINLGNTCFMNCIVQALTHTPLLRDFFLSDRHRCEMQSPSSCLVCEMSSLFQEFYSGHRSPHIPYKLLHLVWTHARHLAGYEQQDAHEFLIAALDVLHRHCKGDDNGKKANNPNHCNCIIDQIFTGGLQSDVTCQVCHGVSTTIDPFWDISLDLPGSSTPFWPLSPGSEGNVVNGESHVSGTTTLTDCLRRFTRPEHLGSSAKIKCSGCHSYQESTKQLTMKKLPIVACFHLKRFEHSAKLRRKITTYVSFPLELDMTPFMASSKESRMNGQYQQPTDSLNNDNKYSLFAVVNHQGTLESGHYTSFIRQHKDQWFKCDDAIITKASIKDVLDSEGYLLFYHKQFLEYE
Outline: as §1

[3] = biological target: USP24 (UniProt Q9UPU5)
Outline: as §1

[4] = biological target: T3, USP25 (UniProt Q9UHP3)
T3 sequence (whole entry): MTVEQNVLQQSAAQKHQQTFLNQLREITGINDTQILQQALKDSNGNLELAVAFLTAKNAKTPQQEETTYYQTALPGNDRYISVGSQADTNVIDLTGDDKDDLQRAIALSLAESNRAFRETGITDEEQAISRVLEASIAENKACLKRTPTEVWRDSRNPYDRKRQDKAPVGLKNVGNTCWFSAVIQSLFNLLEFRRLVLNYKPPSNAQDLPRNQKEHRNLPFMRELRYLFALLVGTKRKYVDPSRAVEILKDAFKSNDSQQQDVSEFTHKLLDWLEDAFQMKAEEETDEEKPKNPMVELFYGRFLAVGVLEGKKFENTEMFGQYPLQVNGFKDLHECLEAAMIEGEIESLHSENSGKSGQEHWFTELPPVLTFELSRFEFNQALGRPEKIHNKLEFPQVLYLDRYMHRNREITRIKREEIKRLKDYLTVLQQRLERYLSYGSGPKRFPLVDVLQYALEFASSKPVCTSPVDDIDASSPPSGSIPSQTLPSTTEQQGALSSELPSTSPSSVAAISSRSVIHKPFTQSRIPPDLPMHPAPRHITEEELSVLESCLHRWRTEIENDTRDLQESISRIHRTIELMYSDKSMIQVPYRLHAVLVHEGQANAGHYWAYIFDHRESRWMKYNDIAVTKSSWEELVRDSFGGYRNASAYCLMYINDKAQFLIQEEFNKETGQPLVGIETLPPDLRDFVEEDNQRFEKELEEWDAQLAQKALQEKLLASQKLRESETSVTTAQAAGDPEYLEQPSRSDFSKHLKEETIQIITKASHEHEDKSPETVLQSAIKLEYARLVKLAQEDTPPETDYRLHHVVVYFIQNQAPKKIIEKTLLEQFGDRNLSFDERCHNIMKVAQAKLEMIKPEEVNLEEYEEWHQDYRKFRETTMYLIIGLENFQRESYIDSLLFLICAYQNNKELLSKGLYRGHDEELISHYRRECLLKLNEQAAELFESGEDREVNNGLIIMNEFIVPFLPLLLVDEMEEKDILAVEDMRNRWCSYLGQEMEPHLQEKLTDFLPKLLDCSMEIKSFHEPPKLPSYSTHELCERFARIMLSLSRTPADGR
Outline: as §1

[5] = biological target: T4, USP28 (UniProt Q96RU2)
T4 sequence (whole entry): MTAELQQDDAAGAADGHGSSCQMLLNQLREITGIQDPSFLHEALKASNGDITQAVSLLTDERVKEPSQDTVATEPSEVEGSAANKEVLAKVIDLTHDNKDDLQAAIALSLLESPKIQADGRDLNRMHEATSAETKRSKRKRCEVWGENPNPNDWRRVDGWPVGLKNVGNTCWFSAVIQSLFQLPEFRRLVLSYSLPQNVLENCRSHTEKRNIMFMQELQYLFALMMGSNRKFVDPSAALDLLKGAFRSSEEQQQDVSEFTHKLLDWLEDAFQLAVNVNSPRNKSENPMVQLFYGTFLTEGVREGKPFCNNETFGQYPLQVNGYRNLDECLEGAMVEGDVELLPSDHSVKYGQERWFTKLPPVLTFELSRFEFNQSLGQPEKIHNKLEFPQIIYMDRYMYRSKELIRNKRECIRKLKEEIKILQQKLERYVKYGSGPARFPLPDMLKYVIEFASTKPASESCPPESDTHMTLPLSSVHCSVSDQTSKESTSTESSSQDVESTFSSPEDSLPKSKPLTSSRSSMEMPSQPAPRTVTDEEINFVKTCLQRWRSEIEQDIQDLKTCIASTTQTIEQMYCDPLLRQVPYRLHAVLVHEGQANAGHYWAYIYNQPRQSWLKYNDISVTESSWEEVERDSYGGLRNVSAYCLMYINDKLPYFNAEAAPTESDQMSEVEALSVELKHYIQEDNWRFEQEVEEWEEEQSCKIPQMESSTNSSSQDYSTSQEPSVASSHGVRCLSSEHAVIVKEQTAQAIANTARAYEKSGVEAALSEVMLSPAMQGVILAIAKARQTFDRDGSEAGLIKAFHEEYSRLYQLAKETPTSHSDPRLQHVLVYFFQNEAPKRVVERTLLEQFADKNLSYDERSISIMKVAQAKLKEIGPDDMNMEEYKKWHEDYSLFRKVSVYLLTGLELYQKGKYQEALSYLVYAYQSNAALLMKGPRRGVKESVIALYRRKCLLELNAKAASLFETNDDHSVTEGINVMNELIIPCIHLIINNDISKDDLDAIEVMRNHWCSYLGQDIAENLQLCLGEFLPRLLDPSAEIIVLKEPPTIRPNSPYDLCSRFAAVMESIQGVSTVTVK
Outline: as §1

Measured: log2 ratio of Biotin-Ahx-Ub-VS probe labelling

Chain of USP24 (Q9UPU5 whole entry): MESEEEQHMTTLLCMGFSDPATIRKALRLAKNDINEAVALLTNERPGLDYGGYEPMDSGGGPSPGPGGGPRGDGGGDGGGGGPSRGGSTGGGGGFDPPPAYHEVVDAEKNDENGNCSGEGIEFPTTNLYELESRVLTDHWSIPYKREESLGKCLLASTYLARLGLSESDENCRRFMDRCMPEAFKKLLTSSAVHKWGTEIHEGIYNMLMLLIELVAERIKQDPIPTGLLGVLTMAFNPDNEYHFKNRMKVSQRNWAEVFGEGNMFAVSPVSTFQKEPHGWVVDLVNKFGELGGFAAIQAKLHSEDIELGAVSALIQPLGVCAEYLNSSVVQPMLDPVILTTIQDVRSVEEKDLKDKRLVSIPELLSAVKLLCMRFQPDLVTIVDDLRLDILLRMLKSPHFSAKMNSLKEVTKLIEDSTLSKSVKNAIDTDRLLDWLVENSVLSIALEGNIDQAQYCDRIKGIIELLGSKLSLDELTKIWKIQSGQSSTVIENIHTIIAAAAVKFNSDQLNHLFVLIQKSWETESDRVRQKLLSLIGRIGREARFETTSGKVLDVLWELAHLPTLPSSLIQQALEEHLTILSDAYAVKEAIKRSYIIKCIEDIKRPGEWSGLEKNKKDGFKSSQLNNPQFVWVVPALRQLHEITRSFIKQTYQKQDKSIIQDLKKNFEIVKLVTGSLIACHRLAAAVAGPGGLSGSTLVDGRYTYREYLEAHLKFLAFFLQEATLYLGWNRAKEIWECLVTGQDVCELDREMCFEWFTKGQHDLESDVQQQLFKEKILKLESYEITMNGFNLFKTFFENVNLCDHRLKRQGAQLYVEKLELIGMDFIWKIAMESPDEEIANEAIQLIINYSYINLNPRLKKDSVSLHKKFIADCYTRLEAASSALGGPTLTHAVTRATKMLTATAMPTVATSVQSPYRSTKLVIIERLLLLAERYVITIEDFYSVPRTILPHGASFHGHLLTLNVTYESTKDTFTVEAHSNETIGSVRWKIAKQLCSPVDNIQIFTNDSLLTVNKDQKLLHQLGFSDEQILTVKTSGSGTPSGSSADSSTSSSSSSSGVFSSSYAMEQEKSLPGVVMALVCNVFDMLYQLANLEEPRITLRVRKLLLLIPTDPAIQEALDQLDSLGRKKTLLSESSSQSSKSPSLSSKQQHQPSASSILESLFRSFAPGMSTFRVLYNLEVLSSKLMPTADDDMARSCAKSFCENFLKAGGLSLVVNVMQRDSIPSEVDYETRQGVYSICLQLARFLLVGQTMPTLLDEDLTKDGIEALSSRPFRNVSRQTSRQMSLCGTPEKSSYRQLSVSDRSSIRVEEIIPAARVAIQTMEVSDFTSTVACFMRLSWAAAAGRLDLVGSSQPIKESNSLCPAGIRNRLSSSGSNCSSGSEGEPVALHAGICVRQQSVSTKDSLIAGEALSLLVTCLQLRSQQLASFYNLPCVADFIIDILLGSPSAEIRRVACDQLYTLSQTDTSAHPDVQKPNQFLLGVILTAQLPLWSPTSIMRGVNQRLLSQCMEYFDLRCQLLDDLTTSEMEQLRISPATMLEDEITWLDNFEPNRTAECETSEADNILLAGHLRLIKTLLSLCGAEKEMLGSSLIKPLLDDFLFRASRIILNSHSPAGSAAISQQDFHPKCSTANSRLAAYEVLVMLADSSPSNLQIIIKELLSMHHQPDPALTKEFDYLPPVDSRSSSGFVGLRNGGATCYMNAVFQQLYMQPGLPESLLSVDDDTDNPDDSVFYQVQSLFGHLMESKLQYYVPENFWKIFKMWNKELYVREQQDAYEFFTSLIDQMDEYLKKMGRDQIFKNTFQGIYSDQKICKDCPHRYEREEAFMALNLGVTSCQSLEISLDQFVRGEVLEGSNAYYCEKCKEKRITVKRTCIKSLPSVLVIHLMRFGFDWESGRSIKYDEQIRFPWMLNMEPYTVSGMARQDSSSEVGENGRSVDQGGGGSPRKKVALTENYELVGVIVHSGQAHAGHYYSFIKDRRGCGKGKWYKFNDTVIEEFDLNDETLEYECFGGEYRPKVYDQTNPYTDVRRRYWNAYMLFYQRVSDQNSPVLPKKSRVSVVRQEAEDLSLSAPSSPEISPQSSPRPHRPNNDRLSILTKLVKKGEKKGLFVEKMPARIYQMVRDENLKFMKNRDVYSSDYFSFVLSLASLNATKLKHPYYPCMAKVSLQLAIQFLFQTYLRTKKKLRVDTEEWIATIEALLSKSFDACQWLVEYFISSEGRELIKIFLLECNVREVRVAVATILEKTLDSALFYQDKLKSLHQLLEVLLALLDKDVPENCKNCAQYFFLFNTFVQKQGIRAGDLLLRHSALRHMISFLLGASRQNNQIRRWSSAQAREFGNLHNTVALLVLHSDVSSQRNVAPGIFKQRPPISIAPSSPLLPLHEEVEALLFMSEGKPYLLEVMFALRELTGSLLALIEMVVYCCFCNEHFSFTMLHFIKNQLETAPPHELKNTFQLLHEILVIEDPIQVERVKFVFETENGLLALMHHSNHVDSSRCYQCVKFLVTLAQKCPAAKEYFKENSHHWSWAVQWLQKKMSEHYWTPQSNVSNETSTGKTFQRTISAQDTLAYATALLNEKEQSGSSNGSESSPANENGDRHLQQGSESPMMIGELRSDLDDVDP

O=C(CCl)N1CCOCCC1c1ccccc1 (stereo not given)
inactive: [1] -0.132 | [2] 0.147 | [3] -0.633 | [4] 0.0233 | [5] -0.12

From the supplement of paper PMC11732987, “Enantioselective OTUD7B fragment discovery through chemoproteomics screening and high-throughput optimisation” (Communications Chemistry, 2025)
